Screening data as filed in PubChem BioAssay.
The full list was thinned out, with hits kept by preference.
CHX counter: counter-screen hit for Shiga toxin inhibitors, cycloheximide; 300,000 compounds, 12% hits; max response, %; cell reporter, cycloheximide protein synthesis inhibition counterscreen; in the data active means max response mostly above about 13%, no sharp cut-off; inactive means mostly below about 14%; further: read at 38.3 µM for the half of the compounds with a filed dose; 0% is about no effect
Sm TGR inh: S. mansoni TGR enzyme inhibition | Q962Y6 | purified TGR, DTNB reduction, TNB absorbance 405 nm | Potency, µM (highest dose often 114 µM), inactives show at the highest dose activity change, negative = inhibition, hits mostly inhibitors | 360,000 compounds, 3% hits; further: potency means the concentration at half of the fitted maximal effect; on the % scale 0 is the no-effect control and ±100 the full control effect; nearly all actives have a fitted effect of over 60% in size
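TGR 20 nM + NADPH 100 uM (dispensed conc.), cpd preinc 15 min RT; start with NADPH (500 uM addition) then DTNB (15 mM addition). Kinetic TNB absorbance, 405 nm filter. Four-parameter Hill fit across titration.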
Shiga toxin inh: inhibitors of Shiga toxin in Vero cells; AID 2315; inhibition, % at 38.7 µM; Vero cells, Shiga toxin protein synthesis inhibition reporter; 290,000 compounds, 9.2% hits; in the data active means inhibition mostly above about 28%, no sharp cut-off; inactive means mostly below about 43%; further: 0% is about no effect
LmPK inh: LmPK (Leishmania mexicana) enzyme inhibition; Q27686; purified LmPK, Kinase-Glo ATP luminescence, 1 h; Potency, µM (highest dose often 57.5 µM), without a hit: at the top dose activity change, negative = inhibition, hits mostly inhibitors; 290,000 compounds, 0.37% hits; AID 1721; further: potency means the concentration at half of the fitted maximal effect; on the % scale 0 is the no-effect control and ±100 the full control effect
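Purified LmPK (0.1 nM) with 0.5 mM PEP and 0.1 mM ADP in imidazole buffer pH 7.2 with MgCl2/KCl, 1 h at room temperature. ATP formed was read by luciferase luminescence and normalized to no-enzyme and uninhibited controls.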
Giardia FBPA inh: Giardia lamblia aldolase inhibition; Potency, µM (top dose mostly 59.6 µM), for the others: at the highest dose activity, negative = inhibition, hits mostly inhibitors; A8B2U2; purified Giardia FBPA; 290,000 compounds, 0.71% hits; further: potency means the concentration at half of the fitted maximal effect; on the % scale 0 is the no-effect control and ±100 the full control effect; nearly all actives have a fitted effect of over 55% in size
Target sequence (A8B2U2 whole entry, looked up): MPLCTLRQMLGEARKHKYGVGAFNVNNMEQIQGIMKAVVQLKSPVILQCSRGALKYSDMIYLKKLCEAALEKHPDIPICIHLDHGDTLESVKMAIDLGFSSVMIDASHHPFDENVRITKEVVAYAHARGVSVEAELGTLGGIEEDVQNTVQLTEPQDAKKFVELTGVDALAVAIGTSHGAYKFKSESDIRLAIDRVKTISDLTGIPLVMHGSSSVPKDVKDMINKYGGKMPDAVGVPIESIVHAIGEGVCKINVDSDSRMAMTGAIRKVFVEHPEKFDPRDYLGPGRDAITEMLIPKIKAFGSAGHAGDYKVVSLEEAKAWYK
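40 nM FBPA preincubated 10 min at RT with compound (up to 57.5 uM final), then substrate plus GAPDH/TPI/NAD/arsenate coupling and diaphorase/resazurin added. Fluorescence read after 20 min at RT, 525/598 nm.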
TbPYK inhibitor: inhibitors of Trypanosoma brucei pyruvate kinase; Q57TT1; TbPYK enzyme, Kinase-Glo Plus ATP luminescence, 45 min; Potency, µM (highest dose often 76.8 µM), inactives show at the top dose activity, negative = inhibition, usual class: inhibitors; 410,000 compounds, 0.12% hits; further: potency means the concentration at half of the fitted maximal effect; on the % scale 0 is the no-effect control and ±100 the full control effect; nearly all actives have a fitted effect of over 50% in size
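TbPYK + substrate in 50 mM TEA pH 7.2, 100 mM KCl, 10 mM MgCl2, 0.05% BSA, 0.01% Tween-20; cpd pinned; ADP 130 uM final; 45 min RT; Kinase-Glo Plus 10 min; luminescence endpoint.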
The depositor's hits bear a star; ? = inconclusive; . = not tested or not shown; [ ] = remark or other dose. Unless noted, the call rests on the fitted dose curve; in most records, active means well fitted curve in the direction sought with a large enough effect; inconclusive means small, poorly fitted or top-dose-only effect, or another doubt; inactive means no such curve, though single readings can be large; an effect the other way counts as inactive or inconclusive.

SMILES	CHX counter	Sm TGR inh	Shiga toxin inh	LmPK inh	Giardia FBPA inh	TbPYK inhibitor
Nc1ccccc1C(=O)Nc1ccc(Cl)cc1Cl	33.5*	-0.2%	126.9*	3.8%	-13.4%	2.0%
CN1CCN(C(=O)CCN2C(=O)S/C(=C/c3ccc(Cl)cc3)C2=O)CC1	4.7	.	20.9	0.6%	2.2%	0.7%
CC(C)C(NC(=O)c1ccco1)C(=O)OCC(=O)NCCc1ccccc1 (configuration not stated)	.	-14.2%	.	.	.	2.7%
O=C(C[n+]1ccc2ccccc2c1)c1cccc2ccccc12	12.4	25.1µM*	-19.0	1.1%	-10.2%	-10.1%
CCOc1ccc(-c2ccc(SCC)nn2)cc1	29.2*	.	75.4*	11.2µM*	1.1%	?
COc1ccc(Cl)cc1NC(=O)c1cc(-c2ccccc2O)n[nH]1	10.3	-0.2%	12.9	6.4%	-4.5%	-1.7%
Cc1ccc2cc(COC(=O)c3ccco3)c(=O)[nH]c2c1	1.6	44.7µM*	-16.7	7.9%	1.7%	-4.4%
O=C(Cc1ccc(Cl)cc1)NCc1ccccc1Cl	49.5*	-4.7%	115.4	0.0%	3.3%	-2.4%
COc1ccc(-c2c(C#Cc3ccsc3)c3cc(-c4ccc(C(N)=O)cc4)ccc3n2C)cc1	.	.	.	.	.	2.8%
CC1CCCN(c2ccc3nc4ccccc4c(=O)n3n2)C1 (configuration not stated)	2.3	-5.6%	13.3	?	-27.9%	-2.6%
CCOC(=O)Cc1ccc2sc(-c3ccccc3)nc2c1	57.9*	-11.6%	30.7*	15.8µM*	6.5%	?
O=C1c2cccc3c([N+](=O)[O-])ccc(c23)C(=O)N1c1ccccn1	3.0	20µM*	24.4	8.3%	.	-1.9%
CCCN1CCC(=O)N(C(CSc2ccc(OC)cc2)c2ccccc2)CC1 (configuration not stated)	42.2*	.	155.8*	.	-2.2%	.
NC(=O)Nn1c(CCC(=O)O)ccc1-c1ccc(Br)cc1	-3.7	14.1µM*	-12.8	-2.5%	4.2%	-2.4%
CC(C)c1cc(=O)oc2c3c4c(cc12)CCCN4CCC3	-4.2	44.7µM*	-20.0	12.2%	?	-3.1%
CC(C)N(Cc1ccccc1)C(=O)COC(=O)c1ccc(S(=O)(=O)N2CCOCC2)cc1	.	.	.	.	.	-5.7%
CN(C)S(=O)(=O)c1cccc(C(=O)N=C2N=C3C=CC(Cl)=CN3Cc3ccccc32)c1	53.0*	-10.7%	130.2*	?	-7.2%	-7.0%
Cc1ccc[n+](CC(=O)Nc2c(Cl)cc(Cl)cc2Cl)c1	25.3*	3.0%	75.9*	6.1%	-19.0%	-1.8%
O=C(N/N=C/c1ccco1)c1ccc(OCc2ccccc2)cc1	11.1*	-6.9%	0.8	2.2%	-0.4%	-1.4%
C=CCn1nnc2sc3c(c2c1=O)CCC(C)C3 (configuration not stated)	29.0*	-0.7%	48.8*	4.3%	5.1%	-5.2%
O=C(c1ccc(S(=O)(=O)N2CCOCC2)cc1)N1CCc2ccccc2C1	0.4	-6.4%	-6.6	0.4%	4.9%	8.1%
c1coc(CNc2nc(-c3cccs3)cs2)c1	33.2*	?	89.7*	-0.6%	17.7%	-7.3%
O=C(NC1CCCC1)C(c1ccc(F)cc1)N(Cc1ccc(Cl)cc1)C(=O)CCl (configuration not stated)	-4.2	2.82µM*	-13.3	0.6%	-1.5%	-4.4%
Cc1cccc(OCC(=O)NN2C(=O)C3C4C=CC(O4)C3C2=O)c1 (configuration not stated)	-2.3	.	-9.5	3.7%	3.1%	0.0%
Cc1cccc(N(C)C(CNS(=O)(=O)c2ccccc2)c2ccccc2)c1 (configuration not stated)	.	0.5%	.	.	.	2.6%
SMILES	CHX counter	Sm TGR inh	Shiga toxin inh	LmPK inh	Giardia FBPA inh	TbPYK inhibitor
O=C(CSc1nnc(-c2ccc(S(=O)(=O)N3CCCC3)cc2)o1)NCc1ccco1	-3.8	44.7µM*	18.3	0.2%	-1.5%	-3.2%
C#CCNC(=O)C1=C[C@H](c2ccccc2)[C@@H](CCCO)[C@H](OCC)O1	-2.3	20µM*	-11.9	2.5%	0.8%	1.7%
Cc1nc2sc(-c3ccccc3)nn2c(=O)c1Br	56.2*	-8.3%	94.3*	?	3.7%	-13.6%
CCOC(=O)c1cnc2cc(-c3ccc(Br)cc3)nn2c1C	21.9*	17.5%	84.8	5.8%	9.5%	8.8%
COc1ccc(-c2nnc(-c3ccc(C)cc3)o2)cc1	19.4*	9.3%	82.2*	-2.1%	2.5%	1.0%
COc1ccc(CNC(=O)c2nc(S(=O)(=O)Cc3ccccc3)ncc2Cl)cc1	28.9*	2.51µM*	14.5	-9.6%	.	18.9%
Cc1ccc(N(CCC#N)C(=O)COC(=O)C2CCN(S(=O)(=O)c3ccc(C)c(C)c3)CC2)cc1	.	-5.3%	.	.	.	2.1%
Cc1ccc(C(=O)Nc2nnc(S(=O)(=O)N3c4ccccc4CC3C)s2)cc1 (configuration not stated)	.	2.4%	.	.	.	-2.8%
COc1cc(OC)cc(N(C(=O)c2ccco2)C(C(=O)NC2CCCC2)c2ccc(N(C)C)cc2)c1 (configuration not stated)	0.9	-1.6%	-11.0	2.9%	-1.7%	-4.3%
CC1CCCN(c2ncnc3c2cnn3-c2ccc(Cl)cc2)C1 (configuration not stated)	61.8*	11.5%	59.5*	-5.3%	-0.9%	-11.2%
Cn1cc(C[C@H](C(=O)O)N2C(=O)c3ccc(C(=O)O)cc3C2=O)c2ccccc21	2.3	?	2.5	.	0.7%	.
COc1ccc(NC(=O)c2coc(C)c2)cc1	29.2*	0.0%	54.0*	0.2%	2.5%	-0.8%
COc1ccccc1-c1cnc(C(O)c2c(C)cc(C)cc2C)[nH]1 (configuration not stated)	.	.	.	.	.	-0.5%
Cc1nnc(SCC(=O)O)s1	-2.4	8.3%[57.1 µM]	2.3	-4.0%	1.6%	-3.6%
c1ccc(-c2nc3cc4ccccc4cc3[nH]2)nc1	1.4	0.0%	7.1	15.8µM*	-21.4%	-19.1%
CC1CCN(C(=O)CSc2nnc(-c3ccccc3)o2)CC1	.	-4.0%	.	.	.	0.6%
Cn1cc(Br)c(C(=O)NC2CCCCC2)n1	-2.6	4.1%	18.5	-2.0%	2.4%	-3.6%
COc1ccccc1OCC(=O)O	-1.1	5.2%	31.3	0.8%	5.4%	7.4%
CCCCCCCN(C(=O)CCl)c1cccc(C)c1	-3.4	?	23.7	0.4%	8.9%	-6.7%
CC(C)(CO)NC(=O)CCCOc1ccc(Cl)cc1Cl	49.9*	-8.5%	53.9*	-1.6%	-0.3%	-7.5%
CCOc1ccccc1CNC(=O)C1=C(C)C(=O)OC12CCN(C(C)=O)CC2	.	4.6%	.	.	.	0.5%[15.4 µM]
CCOC(=O)c1c(C)[nH]c(-c2csc(C)n2)c1C	32.6*	10.9%	62.1*	-5.5%	-10.5%	-2.0%
COc1cc(C(c2c(O)cc(C)[nH]c2=O)c2c(O)cc(C)[nH]c2=O)ccc1O	-1.8	-27.1%	5.7	-1.6%	8.2%	1.3%
CCCSc1ncc(Cl)c(C(=O)N(Cc2ccccc2)c2ccc(OC)cc2)n1	.	2.4%	.	.	.	-5.7%
COc1ccccc1NC(=O)C1=C(C)Nc2ncnn2C1c1ccc[nH]1 (configuration not stated)	.	39.8µM*	.	.	.	-13.0%
CCOCC(=O)Nc1cccc(OC)c1	15.5*	0.0%	36.8	-1.7%	-3.8%	-15.5%
COc1ccc(NC(=O)CN(C)CC(=O)Nc2sc3c(c2C(N)=O)CCC3)cc1	.	50.1µM*	.	.	.	-9.7%
